# Screening results: PubChem, National Center for Advancing Translational Sciences (NCATS)
# The list is not random: actives were taken first. Their share in the collection is about 12%.
# AmpC detergent – AmpC beta-lactamase inhibition with detergent present. P00811. AmpC hydrolysis of nitrocefin, absorbance 480 nm, 0.01% Triton. Potency, µM (top dose mostly 114 µM), for the others: at the highest dose activity change, negative = inhibition, hits mostly inhibitors. 370,000 tested, 0.041% active;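 note: 0% = no-compound wells and -100% = no-enzyme wells; nearly all actives have a fitted effect of over 25% in size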
# Target sequence (P00811 whole entry, looked up): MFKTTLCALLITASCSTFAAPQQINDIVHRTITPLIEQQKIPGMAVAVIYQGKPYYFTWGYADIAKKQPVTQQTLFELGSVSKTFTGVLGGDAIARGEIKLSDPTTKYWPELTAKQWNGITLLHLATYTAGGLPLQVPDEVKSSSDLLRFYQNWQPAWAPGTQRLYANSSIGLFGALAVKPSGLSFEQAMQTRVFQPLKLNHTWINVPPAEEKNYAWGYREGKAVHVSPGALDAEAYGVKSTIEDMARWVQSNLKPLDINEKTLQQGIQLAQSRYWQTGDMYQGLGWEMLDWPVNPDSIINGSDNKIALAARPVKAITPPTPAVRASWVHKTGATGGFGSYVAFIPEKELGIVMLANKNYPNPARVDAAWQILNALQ
#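 AmpC (5.3 nM in the dispensed reagent) in 20 mM phosphate pH 7.0 with 0.01% (detergent screen) or 0.0001% Triton X-100 was preincubated with compounds for 15 min at room temperature. Nitrocefin was then added from an 800 uM solution, and hydrolysis was followed at 480 nm.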
# Pf growth 96h – inhibits malaria parasite growth, 96 h. P. falciparum luciferase reporter growth, 96 h. Potency, µM (series often up to 28.7 µM), inactives show at the top dose activity change, negative = inhibition, actives largely listed as inhibitors. 320,000 tested, 6.9% active; note: % is set by controls: 0 for no effect and ±100 for the full control effect
#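 96 h incubation, 37 C, 5% CO2, of luciferase-reporter P. falciparum-infected RBCs (2% hematocrit, 0.05% parasitemia final) with test compounds; endpoint luminescence.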
# AmpC no deterg – inhibitors of E. coli AmpC beta-lactamase without detergent; P00811; AmpC nitrocefin hydrolysis, absorbance 480 nm, 0.0001% Triton; Potency, µM (doses to about 57.1 µM), inactives show at the top dose activity change, negative = inhibition, actives largely listed as inhibitors; 330,000 tested, 0.52% active; AID 485341;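 note: plate controls were no compound for no effect and no enzyme for full effect; nearly all actives have a fitted effect of over 20% in size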
#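 AmpC (5.3 nM in the dispensed reagent) in 20 mM phosphate pH 7.0 with 0.01% (detergent screen) or 0.0001% Triton X-100 was preincubated with compounds for 15 min at room temperature. Nitrocefin was then added from an 800 uM solution, and hydrolysis was followed at 480 nm.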
# Sm TGR block – inhibitors of Schistosoma mansoni thioredoxin glutathione reductase; Q962Y6; purified TGR, DTNB reduction, TNB absorbance 405 nm; Potency, µM (highest dose often 114 µM), inactives show at the top dose activity change, negative = inhibition, hits mostly inhibitors; 360,000 tested, 3% active; note: % is set by controls: 0 for no effect and ±100 for the full control effect; nearly all actives have a fitted effect of over 60% in size
#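 First, TGR (20 nM dispensed) and NADPH were mixed with compound. Second, a 15 min room-temperature incubation followed. Third, further NADPH and then DTNB were added to start the reaction. Finally, TNB absorbance was monitored kinetically.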
# Pf growth 48h – P. falciparum growth inhibition at 48 hours (one generation); P. falciparum luciferase growth in erythrocytes, 48 h; Potency, µM (titrated, usually from 28.7 µM), without a hit: top-dose activity change, negative = inhibition, usual class: inhibitors; 310,000 tested, 5.9% active; AID 504832; note: % is set by controls: 0 for no effect and ±100 for the full control effect
#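 In quantitative HTS format, infected erythrocytes bearing luciferase-reporter parasites were treated for a single generation at 37 C. Luminescence after adding detection reagent served as the growth measure.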
# SARS PLpro yeast – inhibitors of SARS-CoV papain-like protease in yeast. S. cerevisiae expressing SARS-CoV PLpro, growth rescue. Potency, µM (titrated, usually from 32.9 µM), for the others: at the top dose activity, positive = growth rescue, usual class: activators. 330,000 tested, 0.19% active; calls by dose curve; note: 0% is about no effect; nearly all actives have a fitted effect of over 55% in size
# * = called active by the depositor; ? = inconclusive; . = no result given; [ ] = remark or other dose. Unless noted, calls come from the whole dose curve; as a rule, active = well fitted curve in the direction sought with a large enough effect; inconclusive = small, poorly fitted or top-dose-only effect, or another doubt; inactive = no such curve, though single readings can be large; an effect the other way counts as inactive or inconclusive. Potency is the fitted concentration of half-maximal effect.
SMILES,AmpC detergent,Pf growth 96h,AmpC no deterg,Sm TGR block,Pf growth 48h,SARS PLpro yeast
COC(=O)C(N)Cc1ccc(O)c(O)c1 (centres undefined),-1.3%,.,-12.7%,7.94µM*,?,1.4%
COc1ccc2[nH]c(=O)c(CNc3ccc(C)cc3C)cc2c1,-0.1%,10.4%,-21.5%,12.6µM*,25.6%,-0.4%
Cc1ccc(C(C)C)c(OCC(O)CNC2CCCC2)c1 (centres undefined),7.2%,-14.7%,9.4%,3.1%,5.22µM*,-2.9%
COc1ccc(N2CCN(CC(O)COc3ccc4c(c3)CCC4)CC2)cc1 (centres undefined),-2.5%,-11.2%,72.8%,-22.3%,.,-5.6%[6.58 µM]
COCCn1c(-c2ccc(Cl)cc2)nc2c(c(=O)c3ccccc3n2C)c1=O,?,8.28µM*,-26.5%,-1.4%,?,0.0%
O=C(Nc1ccc2ccccc2c1)NC1CCS(=O)(=O)C1 (centres undefined),-8.8%,4.8%,-26.5%,47.1%,49.9%,0.4%
COC(=O)c1cc2sc(Cl)cc2n1Cc1nc(-c2ccccc2F)oc1C,-5.3%,.,.,-6.3%,.,.
Cc1cc(=S)cc(C)n1CCCn1ccnc1,?,-2.4%,-6.0%,11.2µM*,2.5%,6.6%
COc1cccc(OC)c1C(=O)NC(=S)Nc1ccc2oc(=O)ccc2c1,-13.4%,1.85µM*,-10.4%,-20.7%,3.29µM*,7.5%
COc1ccc(CN2CCN(C(=O)C3CCC(CNS(=O)(=O)c4ccc(C)cc4)CC3)CC2)c(OC)c1OC (centres undefined),-0.2%,-26.5%,171.0%,-0.2%,-3.7%,-0.3%
CCOC(=O)c1nnn(CC(=O)N2N=C(c3ccccc3)CC2c2ccccc2)c1C(=O)OCC (centres undefined),-14.1%,?,42.6%,-1.3%,11.7µM*,25.7%
COc1ccc(S(=O)(=O)N2CCCN(CC(=O)Nc3ccccc3F)CC2)cc1,-13.6%,11.4%,18.4%,-9.4%,-10.8%,-0.8%
CC(C)(C)c1ccc(NNC(=O)C2CCC2)cc1,6.1%,13.5%,-12.6%,44.7µM*,28.5%,-0.3%
CC1(C)CC(NC(=S)Nc2ccc([N+](=O)[O-])cc2)CC(C)(C)N1,6.8%,-15.7%,-19.4%,50.1µM*,?,0.1%
O=C(O)CC(NS(=O)(=O)c1ccc(Br)s1)c1ccccc1 (centres undefined),-4.9%,.,.,-0.3%,.,.
COc1cccc(-c2cc(C(=O)NCCCN3CCOCC3)no2)c1,7.3%,95.3%,-4.6%,1.7%,5.7%,1.8%
COc1ccc(S(=O)(=O)N2CCN(C3Cc4ccccc4C3)CC2)cc1,2.1%,10.4µM*,-11.0%,-6.7%,47.8%,13.0%
COc1ccc2c(c1)c(=O)c(S(=O)(=O)c1ccc(F)cc1)cn2Cc1ccccc1Cl,-4.0%,.,.,0.5%,.,.
Cc1cc(OCC(=O)Nc2ccc(N3CCN(C(=O)c4ccco4)CC3)cc2)cc(C)c1Cl,-12.5%,?,-18.4%,0.0%,9.28µM*,1.9%
CC(C)OCCCN1C(=O)c2[nH]nc(-c3ccccc3O)c2C1c1cccc(Cl)c1 (centres undefined),0.6%,-20.4%,2.6%,-10.9%,4.15µM*,-7.7%
COC(=O)C1=C(C)N(Cc2ccco2)C(=O)N[C@H]1c1ccccc1,-1.0%,-7.9%,-7.3%,20µM*,-9.3%,4.2%
CNC(=O)C1CC(=O)N(CCCc2ccccc2)C(=Nc2ccccc2)S1 (centres undefined),-0.6%,?,132.7%,3.3%,.,-11.6%
CC1(OC(=O)C2CCCC2)C(=O)C=C2C=C(c3ccsc3)N(C3CCCC3)C=C2C1=O (centres undefined),-8.0%,10.4µM*,64.8%,-25.8%,?,-1.7%
O=C(NCc1ccco1)c1ccc2c(=O)n(Cc3ccco3)c(SCC(=O)N3CCCC3)nc2c1,?,52.0%,39.0%,?,?,0.1%
Cc1cccc(C)c1NC(=O)CNC(=O)c1cccc(S(=O)(=O)NCc2cccs2)c1,0.0%,-25.8%,-21.1%,-9.6%,-13.3%,-3.2%
SMILES,AmpC detergent,Pf growth 96h,AmpC no deterg,Sm TGR block,Pf growth 48h,SARS PLpro yeast
CCn1c(O)c(/C=N/NC(=O)c2ccccc2)c(=O)[nH]c1=S,-6.0%,58.2%,-19.7%,-7.6%,?,0.6%
CC1(OC(=O)C2CCCC2)C(=O)C=C2C=C(c3ccsc3)N(Cc3ccco3)C=C2C1=O (centres undefined),0.3%,13.1µM*,-2.1%,25.1µM*,11.7µM*,3.2%
CCOC(=O)C1=C(CC)OC(N)=C(C#N)C1c1cccs1 (centres undefined),1.0%,.,-20.6%,-26.9%,-18.8%,-0.2%
CCn1c2ccccc2c2cc(NC(=O)CSc3nnc(C4CC4)n3Cc3ccco3)ccc21,-5.5%,10.2%[5.75 µM],62.5%,7.94µM*,-44.2%,-4.3%
Cc1ccc(-n2c(SCc3ccc(C#N)cc3)nnc2-c2ccccn2)cc1,-12.1%,10.4µM*,45.4%,-6.9%,?,-3.3%
O=C(NCCC(=O)N1CCN(c2ccccc2O)CC1)c1ccc(Br)cc1,0.0%,?,64.1%,-18.7%,?,-0.7%
N#CC1=C(N)Oc2c(c(=O)oc3ccccc23)C1c1ccc(OC(=O)N2CCOCC2)cc1 (centres undefined),-1.0%,11.7µM*,20.4%,?,9.28µM*,-19.2%
CN(CC(=O)Nc1ccc(N2CCOCC2)cc1)C(=O)c1cc(F)c(F)cc1Cl,-7.8%,?,-7.4%,-6.4%,35.2%,-1.3%
COc1cc(/C=N\Nc2nc3ccccc3[nH]2)cc(OC)c1OC,-3.3%,?,-15.5%,5.8%,0.165µM*,5.2%
CCCCOC(=O)c1ccc(NC(=O)CC2NCCNC2=O)cc1 (centres undefined),0.1%,.,.,-1.1%,.,.
O=C(Nc1ccccc1Cl)C1CCN(c2nc3ccccc3[nH]2)CC1,-2.3%,.,.,2.8%,.,.
O=S(=O)(c1ccccc1)N(CC(O)Cn1c2ccccc2c2ccccc21)c1ccccc1 (centres undefined),1.5%,2.33µM*,-31.1%,8.2%,?,-3.1%
O=C(/C(=C\c1ccccc1)c1nc2ccccc2[nH]1)c1ccc(Cl)cc1,-2.9%,?,-42.9%,-8.9%,?,-65.2%
Cc1ccc2c(c1)N(S(=O)(=O)c1ccc(CN3C(=O)c4cccnc4C3=O)cc1)CCO2,4.3%,?,88.3%,0.9%,23.0%,1.0%
Cc1ccc2nc3c(cc(C#N)c(=N)n3CC3CCCO3)c(=O)n2c1 (centres undefined),-8.1%,?,-9.1%,-1.8%,35.5%,6.9%
CCOC(=O)c1cc(-c2ccccc2)n(CCC(=O)NC(C)CC)c1C (centres undefined),?,4.15µM*,123.4%,-0.3%,?,-16.5%
c1ccc2c(c1)sc1ccccc12,.,0.8%,.,.,9.3%,.
COc1ccc(CN(C2CCCC2)S(=O)(=O)c2ccc(-n3cnnn3)c(OC)c2)cc1OC,4.2%,?,175.6%,16.3%,14.7µM*,-3.0%
Brc1ccc(C2Nc3cccc4cccc(c34)N2)o1,-14.7%,-6.0%,-28.3%,?,-12.0%,?
CN(C1CCCCC1)S(=O)(=O)c1ccc2c(c1)c(=O)c(C(=O)NCCN1CCCC1)cn2C,-0.1%,?,113.8%,-5.8%,.,-3.1%
CCOC(=O)[C@@H]1[C@H]2COc3ccc(Br)cc3[C@@H]2N2C(=O)N(c3ccc(F)cc3)C(=O)[C@]12C,-11.8%,?,54.9%,10.6%,?,6.4%
